From ChEMBL document CHEMBL3988442, “University of Dundee, Small-Polar-MMV Screening Library” (2021)
In all, about 48,000 compounds went through this assay and about 13,000 (27%) showed an effect of 50% or more. Some of the results follow.

system: Wolbachia pipientis; test: Anti-Wolbachia Cell-Based Screen; type: functional; set-up: scale not given: in the data most compounds retested in dose-response had high values; settings: 5 µM

Compound | Percent Effect
CC(C)n1nc2c(cc1=O)CN(Cc1nc(-c3ccco3)no1)CC2 | -11.95%
O=C(c1cccc(CO)n1)N1CCOC(c2ccc(Cl)c(Cl)c2)C1 (stereo unspecified) | -12.21%
CN(CC(F)(F)F)C(=O)CNC(=O)N1CCC(N2CCCC2)C1 (stereo unspecified) | 94.48%
CN1C(=O)C2(CCN(C(=O)c3cccnc3)CC2)c2cccc(F)c21 | 5.447%
CN(CC(=O)N(C)C(c1ccc(Cl)cc1)c1cccnc1)C1CC1 (stereo unspecified) | 97.71%
CCOc1ccc(NC(=O)c2cccc(OC)c2OC)cc1 | 0.2949%
Cc1nc(C(C)(C)NCc2ncc(C(C)C)o2)sc1C | 0.4552%
CC1=C(CCN2CC[C@@H](N3CCC(O)CC3)[C@H](O)C2)C(C)(C)CCC1 | -3.551%
CS(=O)(=O)N[C@@H]1CN(Cc2ccc3ccccc3c2)C[C@H]1O | 117%
CCN(Cc1ccncc1)Cc1cn(-c2ccccc2)nn1 | -1.691%
CCN(CC1CN(Cc2ncc[nH]2)CCO1)c1cccnn1 (stereo unspecified) | 4.051%
Cc1ccc(CN2C[C@H]3CC[C@@H]2CN(Cc2[nH]cnc2C)C3)o1 | 6.692%
COc1ccccc1C(NC(=O)C1CCCC1)c1noc(C)n1 (stereo unspecified) | -4.234%
COc1ccc(F)cc1-c1nc2c([nH]1)c(C1CC1)nn2C | 5.431%
Cn1cc(CCNC(=O)NC2CCS(=O)(=O)C2)cn1 (stereo unspecified) | -13.02%
COc1cccc(CNCCc2cc(F)cc3c2OCOC3)c1 | -0.9463%
CN(C)c1ncc(-c2cc(C(=O)NCCO)n(CC3CC3)c2)cn1.O=C(O)C(F)(F)F | 116.5%
O=C(NCCS(=O)(=O)N1CCc2ccccc21)c1c(O)cc(F)cc1F | 11.09%
O=C1CN(c2ccc(CNC(=O)NCC3CCOC3)cc2)CCN1 (stereo unspecified) | 100.4%
Cn1ccnc1CN1CCC2(CC1)CN(c1ccccc1)C(=O)CO2.O=C(O)C(F)(F)F | -5.115%
CSc1ccc(C(=O)C2CCCN(C(=O)CCCn3cncn3)C2)cc1 (stereo unspecified) | 89.8%
COc1ccc2c(c1)OCC(Cc1ccc(N(C)C)nc1)C2 (stereo unspecified) | -17.41%
COc1ccc(S(=O)(=O)NCC(N)c2ccccc2)c(C)c1.Cl (stereo unspecified) | -12.16%

Compound | Percent Effect
COCCNC(=O)c1cccnc1Sc1cc(OC)ccc1OC | 161.9%
Cc1nc2cc(O)nn2c(C)c1CCC(=O)NCCCC(C)C | 90.92%
CCN(Cc1ccoc1)C(=O)c1cc(C)c(C)c(S(N)(=O)=O)c1 | -19.87%
COCCN1CCN(Cc2ccc3nsnc3c2)[C@H]2CS(=O)(=O)C[C@H]21 | 0.2231%
CCc1cnc(CN(C(C)=O)C2CCN(CC3(O)CCCCC3)C2)o1 (stereo unspecified) | 86.51%
Cc1cc(Br)ccc1NCC(=O)Nc1cc(C(C)(C)C)no1 | -8.877%
COCCCN1CC2(CCN(C(=O)Cc3csc(C)n3)CC2)CC1=O | -10.63%
COc1ccc(C(O)CNC(=O)NCc2csc(C)n2)cc1 (stereo unspecified) | -1.772%
CC1=N[C@@]2(CC[C@@H]3CN(CC4CC4)C[C@@H]32)C(=O)N1CC1CC1.O=C(O)C(F)(F)F | 106.2%
CC(Nc1nc2c(cnn2C)c(=O)[nH]1)c1ccccn1 (stereo unspecified) | -0.01009%
Cl.OC(CNCc1ccccc1C(F)(F)F)c1ccccc1 (stereo unspecified) | -21.52%
COC[C@@]12CCC[C@@H]1CN(C(=O)CN(C)C)C2.O=C(O)C(F)(F)F | 107.5%
CCS(=O)(=O)N1CCc2c(cccc2NCc2nc(C)c(C)o2)C1 | 13.37%
O=C([C@@H]1C[C@@H]2CCN(C3CCOCC3)C[C@H]2O1)N1CCCC1 | 111.9%
COc1cc(C(=O)N(Cc2cnn(C)c2)C(C)C)ccc1OCC(N)=O | 4.705%
CN1CCOC(C(=O)N2CCCC(C)(C)CC2)C1 (stereo unspecified) | -5.11%
Cc1cc(N2CCC(CO)(CC3CCCCO3)CC2)c2ccccc2n1 (stereo unspecified) | -1.662%
CSC1(CNc2ncc(Br)cn2)CCOCC1 | -8.791%
c1ccc(OCCNc2ncnc3sc4c(c23)CCNC4)cc1 | 38.96%
CCc1ncc2c(n1)CN(CC(=O)NC1CCCCNC1=O)CC2 (stereo unspecified) | -10.76%
Cc1nc(=O)c2ccccc2n1C1=CCN(CC(=O)N2CCCC2)CC1 | 121.3%
O=C(O)c1coc(COc2cccc3cnccc23)n1 | -2.104%
COc1cccc(NC(=O)N2CCC(O)(C(F)(F)F)C2)c1 (stereo unspecified) | -18.52%

Compound | Percent Effect
O=C(O)C(F)(F)F.O=C(O)C(F)(F)F.c1cnc(N2CC[C@@H]3O[C@@H](COCc4cccnc4)CC[C@@H]32)nc1 | -9.534%
COc1cccc(CN2CCCCCC2c2cccc(C)c2)c1O (stereo unspecified) | -3.31%
CC(NC1CCN(CCS(C)(=O)=O)CC1)c1ccc(Cl)cc1 (stereo unspecified) | -9.034%
NC(=O)CN1CCC(NC(=O)c2ccn(-c3cccc(F)c3)n2)CC1 | -0.7272%
Cc1cc(C)nc(N2CCC(NCCSc3nnnn3C)CC2)n1 | -14.51%
COCCN1C(=O)C2(CCC(C(=O)Nc3cccc(C)c3)CC2)N=C1C (stereo unspecified) | -14.6%
CNC(=O)CN1CCOCC2(CCCN(Cc3ccoc3)C2)C1 (stereo unspecified) | 84.78%
O=C(NCc1nc2cc(F)ccc2[nH]1)c1ccc[nH]1 | 85.11%
CN(C)Cc1ccc(NC(=O)c2nccn3ccnc23)cc1 | 4.692%
Cc1cc(C(=O)N2C[C@H]3CC[C@@H]2CN(C(=O)c2ccncc2)C3)cs1 | -9.465%
CCc1nccn1C1CCCN(C(=O)c2ccc(C(=O)NC)nc2)C1 (stereo unspecified) | -5.671%
CC(=O)NCCC(=O)Nc1sccc1C(=O)C(C)(C)C | 21.69%
C[S+]([O-])c1nncn1CC(=O)c1ccc(Br)cc1 (stereo unspecified) | -5.183%
CC(C)C(=O)N1CCC(c2c(C(N)=O)sc3ccccc23)C1 (stereo unspecified) | 99.6%
CS(=O)(=O)N[C@@H]1CCO[C@]2(CCN(CC3CCOCC3)C2)C1.O=C(O)C(F)(F)F | -3.641%
Cc1cccc(-c2noc([C@@H]3C[C@@H](O)CN3C)n2)c1 | -0.5094%
O=C([C@H]1COC[C@H]2CN(C3CCCC3)C[C@H]21)N1CCOCC1 | -18.92%
CC1c2ncc(COCC3CCOCC3)n2CCN1C(=O)c1ccoc1 (stereo unspecified) | 2.746%
CCOc1ccc(CCC(=O)N2CC[C@H]3C(=O)NCCO[C@H]3C2)cc1 | 8.218%
COc1ccc(C(=O)Nc2cccc(SC)c2)c(OC)n1 | 175.2%
CC(C)Nc1cc(N2CCC(n3cc(CCO)nn3)CC2)ncn1 | 96.69%
O=S(=O)(N1CCCCC1)N1CCOC2(CCCC2)C1 | -3.647%
COc1ccc(C)cc1CNCc1ccc(-n2nc(C)cc2C)nc1 | -14.66%

Compound | Percent Effect
Cc1ccc(CN2C[C@@H](C(=O)O)[C@H](c3cccnc3)C2)s1 | -1.112%
Cn1ccnc1CN1CCN(Cc2noc(-c3ccccc3)n2)CC1 | -3.916%
O=C(c1cccnc1)N1CCN(c2ccc(-n3cccc3)nn2)CC1 | -8.085%
O=S1(=O)NCC2(CCCN(Cc3cccnc3)C2)Oc2ncccc21 (stereo unspecified) | 131.9%
Cc1nc2n(n1)CC(NCc1nc(-c3cccs3)no1)CC2 (stereo unspecified) | -19.82%
Cc1c(Cl)cc(C(=O)NCCc2ncnn2C)cc1Cl | -11.54%
CN1CCC2(Cc3ccccc3CN(C(=O)CCN)C2)C1 (stereo unspecified) | 104.1%
Cc1ccsc1CN1CC[C@H]2O[C@H](C(=O)N3CCCO3)CC[C@H]21 | -0.787%
CCn1cc(N2Cc3nc(N4CCOCC4)ncc3C2=O)cn1 | 28.99%
CN(C)S(=O)(=O)N1CCN(C(=O)OC(C)(C)C)CC12CCCCC2 | 120.5%
Cc1ccc(CNC(=O)N2CCN(C(C)c3cccnc3)CC2)cn1 (stereo unspecified) | -10.7%
OC(CNc1nc(C2CCCC2)nc2c1CCNCC2)C(F)(F)F (stereo unspecified) | -10.56%
O=C(CCCOc1ccc(F)cc1F)N1CCCC1Cn1cccn1 (stereo unspecified) | 4.503%
COCc1cc(N2CCN(Cc3ccncc3)CC2)n2nccc2n1 | 2.178%
CC(c1cccc(S(N)(=O)=O)c1)N(C)CCCOc1ccccc1 (stereo unspecified) | 114.5%
CC(NC(=O)N1CCN(c2ccccc2)CC1)c1nncn1C (stereo unspecified) | 1.482%
COc1coc(C(=O)Nc2nc(C)cs2)cc1=O | 134.8%
CN(Cc1ccco1)C(=O)C1CSCN1C(=O)C1CCC1 (stereo unspecified) | 111.9%
COCC1c2c(cnn2CC2CC2)CCN1Cc1cc(C)on1.O=C(O)C(F)(F)F.O=C(O)C(F)(F)F (stereo unspecified) | 63.1%
CN1CCCC(c2cccc(Cc3ccccc3Cl)n2)C1 (stereo unspecified) | -5.601%
Cn1cccc1C(=O)NCc1cn2c(n1)CN(c1ncccn1)CC2 | -46.58%
CN(CCN1CCN(c2ccccc2)CC1)C(=O)Nc1ccncc1 | -6.47%
